Peg3 prom inh – Peg3 promoter-driven luciferase inhibitors, primary screen, cell-based, HeLa, luciferase luminescence; inhibition, % at 20 µM; 360,000 compounds, 1.7% hits; HeLa PEG-Prom luciferase reporter, overnight; AID 588405, 2011;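 active means inhibition of at least 50% at 20 µM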
CF NFkB inh – inhibitors of PAF-induced NF-kB signaling, primary screen, cell-based, GFP fluorescence, uHTS; KKLEB NF-kB-GFP reporter, GFP fluorescence overnight; inhibition, % at 5 µM; 360,000 compounds, 0.86% hits; AID 588850, 2011;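 active means at least 50% inhibition at 5 µM, scaled per plate between neutral and stimulator controls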;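 further: PAF is a Pseudomonas aeruginosa culture filtrate used as stimulus; plate controls were PAF-stimulated DMSO wells for no effect and unstimulated DMSO wells for full effect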
Shn3 3UTR inh – reduction of Shn3 3'UTR firefly luciferase signal, primary screen, Schnurri-3 inhibitor project, cell-based, Clone20 osteoblasts, set 2 | Clone20 osteoblast Shn3 3'UTR firefly luciferase, 24 h | inhibition, % at 12.5 µM | 360,000 compounds, 0.52% hits;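 active means mean inhibition of at least 75% with every replicate also reaching 75%; inconclusive means mean inhibition at least 75% but some replicate below; inactive means mean inhibition below 75%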;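 further: 0% = median of neutral control wells and 100% = pilot-screen positive control compound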
HIF-2a inh – HIF-2a reporter inhibitors, primary screen, luminescence, 786-0 RCC cells; 786-0 RCC cells HIF-2a reporter, luciferase luminescence, overnight; AID 624352, 2012; inhibition, % at 18.8 µM; 360,000 compounds, 0.72% hits;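 active means inhibition of the luminescence signal of 40% or more relative to plate controls, in a single-dose primary screen at 18.75 µM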
KKLEB cytotox – cytotoxicity in KKLEB CF airway cells, primary screen, cytotoxicity control for CF NF-kB inhibitor project, cell-based, uHTS, fluorescence assay plates | KKLEB CF airway cells viability, ATPlite luminescence, overnight; stronger effect = lower value; cells stimulated with P. aeruginosa culture filtrate | activity change (cytotoxicity), % at 5 µM | 360,000 compounds, 0.36% hits;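 active means corrected activity change at or below -50% at 5 µM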
MITF TRPM1 inh – inhibitors of MITF-dependent TRPM1 promoter reporter, primary screen, cell-based, SK-MEL-5, single point, luciferase | SK-MEL-5 TRPM1 promoter luciferase, 24 h | inhibition, % at 12.5 µM | 330,000 compounds, 0.83% hits | AID 488899, 2010;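 active means mean inhibition across replicates of 60% or more, whatever share of single replicates reaches that level; inconclusive means some that reach 60%, reason not given; inactive means mean inhibition across replicates below 60%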
Mdm2-MdmX confirm – retested Mdm2-MdmX interaction blockers, confirmation, cell-based, luminescence, single concentration, set 2. 740 compounds, 99% hits. shares compounds with HIF-2a inh. AID 504601, 2011. SaOS-2 split-luciferase Mdm2/MdmX complementation. inhibition, % at 8 µM;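 active means mean inhibition of the luminescence signal across two replicates at or above 26 percent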
HIF-2a conf – HIF-2a reporter inhibitor retest, confirmation, luminescence, 786-0 RCC cells | shares compounds with HIF-2a inh | inhibition, % at 18.8 µM | 1,800 compounds, 56% hits | HIF-2a luciferase reporter luminescence, overnight;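 active means mean inhibition across four replicates of at least 40 percent at the single tested concentration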
HIF-1a counter – HIF-1a luciferase reporter signal reduction – MiaPaCa-2 cells, single concentration, counter-screen for HIF-2a inhibitor project, confirmation; shares compounds with HIF-2a inh; MiaPaCa-2 HIF-1a luciferase reporter, desferoxamine, overnight; inhibition, % at 18.8 µM; 1,800 compounds, 72% hits;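 active means mean inhibition of the reporter signal across four replicates at the single tested dose of 50% or more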
An asterisk follows results filed as active; ? = inconclusive; / = no result given. In the library only some 2.7% were active in any assay of this set; here they are far more common.

SMILES	Peg3 prom inh	CF NFkB inh	Shn3 3UTR inh	HIF-2a inh	KKLEB cytotox	MITF TRPM1 inh	HIF-2a conf	HIF-1a counter	others
O=[N+]([O-])c1cc(-c2ncccn2)c([N+](=O)[O-])s1	104*	16	5	91*	10	/	40*	52*
N#CC(C#N)=C1C=CC=CN1/C(=C\c1ccccc1Cl)C(=O)c1ccccc1	108*	81*	87*	97*	-58*	77*	88*	94*
COc1cc(OC)cc(N2C(=O)CC(N3CCC(C(=O)N4CCCCC4)CC3)C2=O)c1 (centres undefined)	6	-19	-12	9	0	9	/	/
CCOC(=O)c1cc(-c2csc(Nc3c(C)cc(C)cc3C)n2)on1	13	16	-16	57*	-5	14	19	16
Cn1c(=O)[nH]c(=O)c2[nH]c(N(Cc3ccccc3)Cc3ccccc3)nc21	24	-3	4	41*	1	4	11	-7
CCOC(=O)C(=Cc1c[nH]c2ccc(S(=O)(=O)N(C)C)cc12)C(=O)OCC	33	42	-14	56*	5	8	51*	81*
COc1ccc(OCC(=O)c2c[nH]c3ccccc23)cc1	-173	37	-11	-168	-7	-7	/	/
Cc1ccc(Nc2nc(Cl)nc3ncn(C)c23)c(C)c1	17	7	-24	6	7	-3	/	/
O=C(Nc1ccccc1F)C1CCN(S(=O)(=O)c2cccnc2)CC1	7	-6	5	3	15	7	/	/
Cn1nc([N+](=O)[O-])nc1Sc1nnc(-c2ccccc2)o1	29	28	6	31	-13	12	/	/	Mdm2-MdmX confirm=75*
COc1ccc(CNC(=O)[C@@H](NC(=O)C2CCN(C(=O)[C@@H](N)Cc3ccccc3)CC2)C(C)C)cc1	-5	11	-4	3	0	-3	/	/
COc1ccc(Nc2cc(C)nc3ccc(OC)cc23)cc1	8	-58	-37	42*	2	4	17	57*
Cc1ccc(-c2nc3ncccc3o2)cc1NC(=O)c1cccs1	-16	-20	-18	-18	7	-3	/	/
CN(C)CCCNC(=O)C[C@H]1C[C@H](C(=O)N2CCCCC2)[C@@]2(CCc3ccccc3)c3[nH]c4ccc(Cl)cc4c3CCN2C1=O	95*	32	7	81*	-41	105*	17	103*	Mdm2-MdmX confirm=103*
O=C(NC(NC(=S)Nc1ccccc1Cl)C(Cl)(Cl)Cl)c1cccc(Cl)c1 (centres undefined)	46	45	74	44*	-32	2	19	102*
O=[N+]([O-])c1cccnc1Oc1ccc(F)cc1	7	-5	-23	11	-2	7	/	/
CCOC(=O)COc1ccc(S(=O)(=O)N2CCc3ccccc3C2)cc1	8	16	-7	44*	-10	-8	15	-2
COC(=O)CCn1nnc(-c2ccc(C(C)C)cc2)n1	8	-6	70	91*	10	68*	96*	75*
COc1cc2ccnc(C=NO)c2cc1OC	29	17	20	26	-17	/	/	/
CCOc1cc(C=C(C(=O)OC)C(=O)OC)ccc1OCc1ccc([N+](=O)[O-])cc1	107*	31	96*	92*	-2	58	98*	107*
N#Cc1c(NC(=O)CSc2ncn[nH]2)sc2c1CCCCC2	24	18	60	90*	23	80*	96*	70*
CCCc1cc(C(=O)Nc2cc(OC)ccc2OC)cs1	-87	-11	-21	-132	-4	8	/	/
COCCCNC(=O)COc1ccc(-c2nccc(-c3ccccn3)n2)cc1	-14	0	45	40*	-3	8	40	27
COc1ccc2cc1Oc1ccc(cc1)CC1c3c(cc(OC)c4c3Oc3cc5c(cc3O4)CCNC5C2)CCN1C (centres undefined)	102*	44	54	54*	-45	109*	3	106*
O=C1CCN(CCCN2CCC(=O)NC2=S)C(=S)N1	-3	-6	-11	1	-6	/	/	/
SMILES	Peg3 prom inh	CF NFkB inh	Shn3 3UTR inh	HIF-2a inh	KKLEB cytotox	MITF TRPM1 inh	HIF-2a conf	HIF-1a counter	others
Cc1ccc2c(c1)cc1c(=O)n(CC(=O)NCCCc3ccccc3)nc(C)n12	3	-14	-25	0	5	2	/	/
Cc1ccc(S(=O)(=O)N2CCN(C(=O)/C=C/c3ccccc3)CC2)cc1C	27	-10	-5	9	16	6	/	/
CNc1ccc(Br)cc(C(=O)/C=C/c2cc(OC)ccc2OC)c1=O	26	10	-42	43*	-12	52	95*	88*
COc1ccc(CNC(=O)CNC(C)c2ccc(F)cc2)cc1 (centres undefined)	11	-2	5	5	4	-8	/	/
CS(=O)c1nc(-c2ccc(Br)cc2)cc(-c2ccccc2)c1C#N (centres undefined)	106*	14	76	88*	-31	78*	21	98*
O=C(CN(c1ccc(Br)cc1)S(=O)(=O)c1ccc(Cl)c([N+](=O)[O-])c1)NCC1CCCO1 (centres undefined)	95*	48	3	86*	-13	85*	32	103*
COc1ccc(OC)c(/C=C/C(=O)N2CCCc3ccccc32)c1	-57	-12	0	-87	4	-35	/	/
OCC1OC(n2ccc3c2ncn2ncnc32)C(O)C1O (centres undefined)	35	68*	9	54*	-57*	/	37	54*
O=C(NCC1CCCO1)c1c(O)c2cccc3c2n(c1=O)CC3 (centres undefined)	5	-3	-10	-50	-4	3	/	/	Mdm2-MdmX confirm=71*
COc1ccc2[nH]c3c(=O)n(/N=C/[C@H]4C(C)C=C(C)CC4C)c(=O)[nH]c3c2c1 (some centres undefined)	51*	6	1	58*	-12	17	-2	100*
Cc1ccc(S(=O)(=O)NC2CCSC2=O)cc1C (centres undefined)	0	-12	-5	15	16	12	/	/

Screening data (PubChem)
